Measured values published in the antibiotic and cytotoxicity screens of Wong et al. (2023).
Among all 39,000 compounds or so, about 1,500 (3.8%) were called active. The sample holds actives, similar compounds and a random draw of the others, so the mix is not that of the screen.

Each compound was assayed on HSkMC (human skeletal muscle cells) (assay: cytotoxicity call (relative viability < 0.9)). Conditions: 10 µM.

SMILES | cytotoxicity call
C[C@H]1CN([C@@H](C)CO)C(=O)c2cccc(NC(=O)Nc3ccc(C(F)(F)F)cc3)c2O[C@H]1CN(C)CC1CCCCC1 | inactive
C[C@@H]1CN([C@H](C)CO)C(=O)c2cccc(NC(=O)Nc3ccc(C(F)(F)F)cc3)c2O[C@H]1CN(C)Cc1ccc2c(c1)OCO2 | inactive
Cc1noc(C)c1NC(=O)Nc1ccc2c(c1)CC(=O)N([C@@H](C)CO)C[C@H](C)[C@H](CN(C)S(=O)(=O)c1cccs1)O2 | inactive
O=[N+]([O-])c1cc(N(CCO)CCO)ccc1NCCO | inactive
C[C@@H]1CCCCO[C@@H](CN(C)CC2CCCCC2)[C@@H](C)CN([C@H](C)CO)C(=O)c2cc(NC(=O)Nc3ccc(C(F)(F)F)cc3)ccc2O1 | active
COc1ccc(CN(C)C[C@H]2Oc3c(NC(=O)c4ccc(-c5nccs5)cc4)cccc3C(=O)N([C@H](C)CO)C[C@@H]2C)cc1 | inactive
C[C@H](CO)N1C[C@H](C)[C@@H](CN(C)Cc2ccc(Oc3ccccc3)cc2)Oc2cc(-c3ccncc3)ccc2S1(=O)=O | inactive
C[C@H]1CN([C@@H](C)CO)C(=O)Cc2cc(NC(=O)Nc3ccc(C(F)(F)F)cc3)ccc2O[C@@H]1CN(C)C(=O)Nc1cccc2ccccc12 | inactive
Cc1ccc(S(=O)(=O)Nc2ccc3c(c2)C(=O)N([C@@H](C)CO)C[C@H](C)[C@@H](CN(C)Cc2ccc(C(F)(F)F)cc2)OCCCC[C@@H](C)O3)cc1 | active
C[C@H]1CN([C@@H](C)CO)C(=O)Cc2cc(NC(=O)Nc3ccc(F)cc3)ccc2O[C@H]1CN(C)CC1CCCCC1 | active
COc1ccc(CN(C)C[C@@H]2Oc3ccc(NC(=O)C4CC4)cc3CC(=O)N([C@@H](C)CO)C[C@@H]2C)cc1 | inactive
CC(=O)N1[C@@H](CO)[C@H](c2ccccc2)[C@@H]1CNC(=O)CN1CCOCC1 | inactive
C[C@H](CO)N1C[C@H](C)[C@H](CN(C)Cc2cccc(C(F)(F)F)c2)OCc2ccccc2-c2c(n(C)c3ccccc23)C1=O | active
COc1cc2c(NC3CCN(C)CC3)nc(N3CCCN(C)CC3)nc2cc1OCCOCCN(C)C | inactive
C[C@@H]1CCCCO[C@H](CN(C)C(=O)Nc2ccc3c(c2)OCO3)[C@H](C)CN([C@@H](C)CO)C(=O)c2cc(NC(=O)Nc3ccc(F)cc3)ccc2O1 | inactive
C[C@H]1CN([C@@H](C)CO)C(=O)Cc2cc(NC(=O)Nc3ccc(C(F)(F)F)cc3)ccc2O[C@H]1CN(C)Cc1ccc(Oc2ccccc2)cc1 | active
CN(C)Cc1cn(CC[C@H]2CC[C@H](N)[C@@H](CO)O2)nn1 | inactive
C[C@@H]1CN([C@@H](C)CO)C(=O)Cc2cc(NS(=O)(=O)c3ccccc3)ccc2O[C@@H]1CN(C)Cc1ccc(Oc2ccccc2)cc1 | active
CC(C)c1nc(/N=C/N(C)C)nc(=O)n1C | inactive
C[C@@H]1CCCCO[C@@H](CN(C)Cc2ccccc2)[C@H](C)CN([C@@H](C)CO)C(=O)c2cc(NC(=O)c3ccncc3)ccc2O1 | inactive

SMILES | cytotoxicity call
COC(=O)C1=C(C)NC(C)=C(C(=O)OCCN(C)Cc2ccccc2)C1c1cccc([N+](=O)[O-])c1.Cl (stereo not drawn) | inactive
C/C(=C\CO)CC[C@H](C)CCC[C@H](C)CCCC(C)C | inactive
C[C@H](CO)N1C[C@H](C)[C@@H](CN(C)Cc2cccc(C(F)(F)F)c2)OCc2ccccc2-c2c(n(C)c3ccccc23)C1=O | inactive
O=C1OCCN/C1=C/C(=O)c1ccccc1 | inactive
COc1ccc(CN(C)C[C@H]2OCCCC[C@@H](C)Oc3ccc(NC(=O)Nc4cccc5ccccc45)cc3C(=O)N([C@H](C)CO)C[C@H]2C)cc1 | inactive
C[C@@H]1CN([C@@H](C)CO)C(=O)c2cccc(NC(=O)c3cnccn3)c2O[C@@H]1CN(C)S(=O)(=O)c1ccccc1 | inactive
C#CCN(O[C@@H](/C=C/[C@@H](O)Cc1ccccc1)C1CC1)[C@@H](Cc1ccc(-n2cc(CCC(=O)NO)nn2)cc1)C(=O)OC | inactive
CN(C)CC(=O)N1[C@@H]2Cn3c(cccc3=O)[C@H]1[C@@H](C(=O)NCc1ccccc1)[C@@H]2CO | inactive
COc1ccc(-c2cccc(-c3nc(C(=O)NCC(F)(F)F)cc4c3[C@H](CCO)N([S@@](=O)C(C)(C)C)C4)c2)cc1 | inactive
C[C@H]1CN([C@@H](C)CO)C(=O)c2c(c3ccccc3n2C)-c2ccccc2CO[C@@H]1CN(C)Cc1ccc(C(F)(F)F)cc1 | inactive
C[C@@H]1CCCCO[C@H](CN(C)C(=O)Nc2ccc(F)cc2)[C@@H](C)CN([C@@H](C)CO)C(=O)c2cc(NC(=O)c3ccccc3)ccc2O1 | inactive
C[C@H]1CN([C@@H](C)CO)C(=O)c2cccc(NC(=O)CCCCCC(=O)Nc3ccccc3N)c2O[C@H]1CN(C)Cc1ccc(Cl)c(Cl)c1 | active
C[C@H](CO)N1C[C@H](C)[C@H](CN(C)S(=O)(=O)c2cccs2)Oc2c(NS(=O)(=O)c3cn(C)cn3)cccc2C1=O | inactive
COc1ccc(CN(C)C[C@H]2OCCCC[C@H](C)Oc3ccc(NC(=O)Nc4ccc5c(c4)OCO5)cc3C(=O)N([C@@H](C)CO)C[C@H]2C)cc1 | inactive
Cc1noc(C)c1NC(=O)Nc1cccc2c1O[C@@H](CN(C)C(=O)Nc1cccc3ccccc13)[C@@H](C)CN([C@@H](C)CO)C2=O | inactive
CCS(=O)(=O)N[C@H]1C=C[C@@H](CC(=O)NCc2ccc(Cl)cc2)O[C@@H]1CO | inactive
C=CCC[C@@H](Cc1ccc(F)cc1)C(=O)OC[C@@H](Cc1c[nH]c2ccccc12)NC(=O)[C@H](CC=C)CC(=O)N(CCO)Cc1ccccc1 | active
C[C@@H]1CN([C@H](C)CO)C(=O)Cc2cc(NC(=O)CCCCCC(=O)Nc3ccccc3N)ccc2O[C@@H]1CN(C)CC1CCCCC1 | active
C[C@@H]1CN([C@H](C)CO)C(=O)c2cc(N(C)C)ccc2O[C@@H](C)CCCCO[C@H]1CN(C)Cc1ccc(C(=O)Nc2ccccc2N)cc1 | inactive
O=C1OCC=C[C@H]2O[C@@]34C=CCN(Cn5nnc6ccccc65)C(=O)[C@H]3N(CCO)C(=O)[C@@H]4[C@@H]12 | inactive

SMILES | cytotoxicity call
CC(C)NC(=O)N[C@@H]1C=C[C@@H](CC(=O)O)O[C@@H]1CO | inactive
C[C@@H]1CCCCO[C@@H](CN(C)C(=O)NC2CCCCC2)[C@@H](C)CN([C@H](C)CO)C(=O)c2cc(NC(=O)CCCCCC(=O)Nc3ccccc3N)ccc2O1 | inactive
C[C@@H]1CN([C@@H](C)CO)C(=O)c2cc(-c3cccc(C(=O)N(C)C)c3)cnc2O[C@@H]1CN(C)S(=O)(=O)c1cccc(F)c1 | inactive
C[C@@H]1CN([C@@H](C)CO)C(=O)c2c(c3ccccc3n2C)-c2ccccc2CO[C@@H]1CN(C)Cc1ccc(C(=O)O)cc1 | inactive
C[C@@H]1CN([C@H](C)CO)C(=O)c2cc(NS(=O)(=O)c3cn(C)cn3)ccc2O[C@@H]1CN(C)C(=O)Nc1ccc2c(c1)OCO2 | inactive
Cc1cc(C(=O)Nc2cccc3c2O[C@@H](CN(C)S(C)(=O)=O)[C@@H](C)CN([C@@H](C)CO)C3=O)n(C)n1 | inactive
C[C@@H]1CN([C@H](C)CO)C(=O)Cc2cc(NS(=O)(=O)c3cccs3)ccc2O[C@H]1CN(C)Cc1ccc(Cl)c(Cl)c1 | active
O=C(C[C@@H]1CC[C@H]2[C@@H](COC[C@H](O)CN2Cc2ccccc2F)O1)N[C@H]1CCN(Cc2ccccc2)C1 | inactive
COc1ccc2c3c([nH]c2c1)[C@H](CO)N(Cc1ccc(cc1)Cl)C[C@]13CCN(CC1)Cc1nccs1 | inactive
C/C=C/[C@@H](CCn1cc(CCO[Si](C(C)C)(C(C)C)C(C)C)nn1)[Si](C)(C)c1ccc(OC)cc1 | inactive
CCOc1ccc(C(=O)Nc2ccc(N3CCN(C(=O)c4cccs4)CC3)c(Cl)c2)cc1Br | inactive
COc1ccc(-c2ccccn2)cc1 | inactive
CCNc1cc(=N)n(CC)c2n[nH]c(N)c12 | inactive
CN(C)CC(=O)N[C@@H]1CC[C@H](CC(=O)NCCN2CCCCC2)O[C@H]1CO | inactive
C[C@@H]1CN([C@H](C)CO)C(=O)c2cc(NC(=O)Nc3ccc(F)cc3)ccc2O[C@H]1CN(C)Cc1ccc(C(F)(F)F)cc1 | active
C[C@@H]1CN([C@H](C)CO)C(=O)Cc2cc(NC(=O)Nc3ccc(C(F)(F)F)cc3)ccc2O[C@@H]1CN(C)S(=O)(=O)c1ccc(Cl)cc1 | active
C[C@@H]1CN([C@H](C)CO)C(=O)Cc2cc(NC(=O)Cc3ccccc3)ccc2O[C@@H]1CN(C)Cc1ccc(C(F)(F)F)cc1 | inactive
C[C@@H]1CN([C@@H](C)CO)C(=O)Cc2cc(NC(=O)Nc3ccc4c(c3)OCO4)ccc2O[C@H]1CN(C)Cc1ccc(Oc2ccccc2)cc1 | inactive
